Test results reported in PubChem BioAssay AID624045 (National Center for Advancing Translational Sciences (NCATS), 2012).
The source made the active and inactive calls. Calls follow the shape of the dose curve; as a rule, active = well fitted inhibition curve with a large enough effect; inactive = flat fitted curve, though single readings scatter.

Target: Dual specificity tyrosine-phosphorylation-regulated kinase 1A (Homo sapiens) (UniProt Q13627)
Experiment: Reaction Biology data for inhibitors of DYRK1A: Probe SAR
Details: Reaction Biology DYRK1A kinase assay, 10 uM ATP; series mostly up to 10 µM; activity change, negative = inhibition: at the top concentration
Description: Alternative splicing of pre-mRNAs plays a major role in the regulation of eukaryotic gene expression. Alternative splicing is now thought to be one of the primary reasons for the complexity of higher organisms leading to an average of three protein isoforms per gene. Aberrant splicing can lead to a number of diseases and is known to play a role in rare genetic diseases such as progeria syndrome. Hutchinson-Gilford Progeria Syndrome (HGPS) is a pediatric premature aging disease caused by a spontaneous mutation in the lamin A/C (LMNA) gene due to a single point mutation in the lamin A gene effecting 1 in 4 million people. To identify both specific splicing modulators of the lamin A gene as well as general splicing modulators, a cell-based HTS assay was developed using a minigene reporter system (AIDs, 1459 & 1487). […] This AID summarizes the characterization of lead compounds in Dyrk1a. NIH Molecular Libraries Probe Production Centers Network [MLPCN] NIH Chemical Genomics Center [NCGC] MLPCN Grant: MH084827 Assay Submitter (PI): Tom Misteli
Compound IC50s were determined at Reaction Biology (http://www.reactionbiology.com) with ten concentration points starting at 10 uM in the assay using a 3-fold dilution series. The control compound staurosporine was also tested in the 10-dose IC50 mode with the same 3-fold serial dilution, again starting at 10 uM. All kinase reactions were performed using 10 uM ATP in the assay. 100% activity was taken from kinase reactions with DMSO alone (the vehicle used for compound stock solutions).

Potency, active:
Cc1c(-c2ccnc(NCc3ccc(Cl)cc3)n2)sc(=O)n1C 0.0629 µM
c1cc(-c2ccc3c(c2)OCO3)nc(Nc2ccc3c(c2)OCO3)n1 0.0249 µM
Clc1ccc(CNc2ncncc2-c2ccc3c(c2)OCO3)cc1Cl 3.45 µM
Cc1nc(CN(C)c2ncnc3ccc(-c4ccc5[nH]ncc5c4)cc23)cs1 0.0641 µM
Brc1ccc(CNc2nccc(-c3ccc4c(c3)OCO4)n2)cc1Br 0.0793 µM
COc1cccc(-c2ccnc(NCc3ccc(Cl)c(Cl)c3)n2)c1 4.65 µM
COc1cccc(-c2ccnc(NCc3ccc(Cl)cc3)n2)c1 6.36 µM
COc1ccc(-c2ccnc(NCc3ccc(Cl)c(Cl)c3)n2)cc1 0.203 µM
Clc1cc(Cl)cc(CNc2ncncc2-c2ccc3c(c2)OCO3)c1 0.282 µM
FC(F)(F)c1cccc(Nc2nccc(-c3ccc4c(c3)OCO4)n2)c1 0.0104 µM
Clc1ccc(Nc2nccc(-c3ccc4c(c3)OCO4)n2)cc1 0.273 µM
O=[N+]([O-])c1cc(Nc2nccc(-c3ccc4c(c3)OCO4)n2)cc(C(F)(F)F)c1 0.0241 µM
Clc1ccc(CNc2nccc(-c3ccc4c(c3)OCO4)n2)cc1Cl 0.0263 µM
c1cncc(CNc2ccnc(-c3ccc4cn[nH]c4c3)n2)c1 1.43 µM
Cc1nc(CNc2ncnc3ccc(-c4ccc5c(c4)OCO5)cc23)cs1 0.0333 µM
Clc1ccc(CNc2nccc(-c3ccc4c(c3)OCCO4)n2)cc1Cl 0.0182 µM
c1cncc(CNc2ccnc(-c3ccc4[nH]ncc4c3)n2)c1 0.349 µM
Cc1c(-c2ccnc(NCc3cccnc3)n2)sc(=O)n1C 0.0293 µM
Clc1ccc(CNc2ccnc(-c3ccc4[nH]ncc4c3)n2)cc1Cl 2.35 µM
FC(F)(F)c1cc(Br)cc(Nc2nccc(-c3ccc4c(c3)OCO4)n2)c1 0.107 µM
c1cncc(CNc2nccc(-c3ccc4[nH]ncc4c3)n2)c1 0.0608 µM
Clc1ccc(CNc2nccc(-c3ccc4cn[nH]c4c3)n2)cc1Cl 0.169 µM
Brc1cc(Br)cc(CNc2nccc(-c3ccc4c(c3)OCO4)n2)c1 0.0107 µM
Clc1ccc(CNc2ncncc2-c2ccc3c(c2)OCO3)cc1 4.58 µM
Clc1ccc(CNc2nccc(-c3ccc4[nH]ncc4c3)n2)cc1Cl 0.128 µM
COc1ccc(-c2ccnc(NCc3ccc(Cl)cc3)n2)cc1 0.558 µM
Cc1nc(CN(C)c2ncnc3ccc(-c4ccc5c(c4)OCO5)cc23)cs1 0.0052 µM
c1nc(NCC2CCCO2)c2cc(-c3ccc4c(c3)OCO4)ccc2n1 (configuration not stated) 0.0243 µM
c1cncc(CNc2nccc(-c3ccc4c(c3)OCO4)n2)c1 0.0071 µM

Activity change, negative = inhibition, inactive:
Clc1ccc(CNc2ccnc(-c3ccc4c(c3)OCO4)n2)cc1Cl -22.4%
c1cncc(CNc2ncncc2-c2ccc3c(c2)OCO3)c1 -50%
COc1ccc(-c2ccnc(NCc3ccc(Cl)c(Cl)c3)n2)cc1OC -30.6%
